Pol beta inh – blocks human DNA polymerase beta activity. Potency, µM (titrated, usually from 114 µM), inactives show at the top dose activity change, negative = inhibition, actives largely listed as inhibitors. AID 485314. P06746. 340,000 tested, 1.3% active. Pol beta primer extension/strand displacement, fluorescence kinetic; also: potency is read from the fitted curve at half-maximal effect; % is scaled to controls: 0 for no effect and ±100 for the full control effect
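Enzyme-only controls used 10 nM Pol beta; buffer lacking enzyme served as negative control. Compound preincubated 15 min, then 50 nM substrate added; 0 and 10 min reads at room temperature.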
WRN inhibitor – blocks human WRN helicase; WRN helicase unwinding, fluorescent forked duplex, kinetic; Potency, µM (highest dose often 114 µM), without a hit: at the highest dose activity change, negative = inhibition, most hits filed as inhibitors; 360,000 tested, 0.46% active; also: potency is read from the fitted curve at half-maximal effect; % is scaled to controls: 0 for no effect and ±100 for the full control effect; nearly all actives have a fitted effect of over 55% in size
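Enzyme (20 nM final) and test compound sit together 15 min at room temperature before substrate addition. Substrate is a single-forked duplex oligonucleotide (100 nM) labelled with fluorophore and quencher, with 2 mM ATP; helicase unwinding raises red fluorescence, read kinetically.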
Pol eta inh-1 – DNA polymerase eta (human) inhibition; recombinant Pol eta, fluorescent DNA replication assay; AID 588591; Q9Y253; 390,000 tested, 1.2% active; Potency, µM (series often up to 114 µM), for the others: at the highest dose activity change, negative = inhibition, hits mostly inhibitors; also: potency is read from the fitted curve at half-maximal effect; % is scaled to controls: 0 for no effect and ±100 for the full control effect
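Fluorescent replication assay: 50 nM final substrate added after a 15 min room-temperature compound preincubation with 10 nM enzyme. Signal taken at 0 min and again at 10 min.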
POLI inh – blocks human DNA polymerase iota activity; AID 588590; 390,000 tested, 1% active; Pol iota fluorescent replication assay, 10 min; Potency, µM (highest dose often 115 µM), without a hit: top-dose activity, negative = inhibition, usual class: inhibitors; also: potency is read from the fitted curve at half-maximal effect
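Fluorescent replication assay read twice, at 0 min and 10 min after adding 50 nM (final) substrate. Enzyme (10 nM) and compounds were first incubated 15 min at room temperature; enzyme-free buffer wells were negative controls.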
FEN1 inhibitor – human FEN1 inhibition. 390,000 tested, 0.35% active. Recombinant FEN1 flap cleavage, fluorescence, 15 min. Potency, µM (highest dose often 114 µM), for the others: at the highest dose activity change, negative = inhibition, hits mostly inhibitors; also: potency is read from the fitted curve at half-maximal effect; % is scaled to controls: 0 for no effect and ±100 for the full control effect; nearly all actives have a fitted effect of over 65% in size
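Steps: FEN1 (10 nM) dispensed; compound added by pin tool; 15 min at room temperature; substrate added to 50 nM final; reads at 0 min and 15 min; data normalized and fitted (four-parameter Hill).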
Pol kappa inh-1 – inhibitors of human DNA polymerase kappa. purified Pol kappa, fluorescent DNA synthesis assay, 10 min. Q9UBT6. Potency, µM (doses to about 107 µM), for the others: at the highest dose activity, negative = inhibition, hits mostly inhibitors. 400,000 tested, 0.53% active; also: potency is read from the fitted curve at half-maximal effect; % is scaled to controls: 0 for no effect and ±100 for the full control effect
Target sequence (Q9UBT6 whole entry, looked up): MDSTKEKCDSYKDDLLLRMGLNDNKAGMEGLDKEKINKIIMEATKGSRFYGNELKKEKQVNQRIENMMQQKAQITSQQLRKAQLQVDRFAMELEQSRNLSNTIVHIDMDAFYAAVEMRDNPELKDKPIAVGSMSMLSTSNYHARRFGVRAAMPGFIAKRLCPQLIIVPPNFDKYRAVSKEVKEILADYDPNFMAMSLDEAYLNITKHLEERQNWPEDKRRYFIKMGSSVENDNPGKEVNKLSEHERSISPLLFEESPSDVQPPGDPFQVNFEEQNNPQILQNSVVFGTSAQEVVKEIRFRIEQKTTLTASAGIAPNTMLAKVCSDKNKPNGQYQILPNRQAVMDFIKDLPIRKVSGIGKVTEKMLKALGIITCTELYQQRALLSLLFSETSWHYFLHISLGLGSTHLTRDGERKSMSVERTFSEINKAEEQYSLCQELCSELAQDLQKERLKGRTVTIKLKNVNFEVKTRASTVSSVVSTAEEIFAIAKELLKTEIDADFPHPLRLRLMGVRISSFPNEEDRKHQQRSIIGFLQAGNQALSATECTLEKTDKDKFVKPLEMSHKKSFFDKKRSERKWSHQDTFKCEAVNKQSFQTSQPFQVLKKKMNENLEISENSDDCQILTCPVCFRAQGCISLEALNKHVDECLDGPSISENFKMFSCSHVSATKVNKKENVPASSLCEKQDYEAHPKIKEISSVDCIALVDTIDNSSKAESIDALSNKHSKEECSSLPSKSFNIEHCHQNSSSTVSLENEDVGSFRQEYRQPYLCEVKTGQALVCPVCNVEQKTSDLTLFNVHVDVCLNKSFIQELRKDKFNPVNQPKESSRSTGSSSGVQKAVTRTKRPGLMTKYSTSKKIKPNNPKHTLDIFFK
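Enzyme at 10 nM met test compounds for 15 min at room temperature. Substrate addition (50 nM final) began the reaction, which was monitored by fluorescence at 0 and 10 min.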
PGK validate – blocks T. brucei phosphoglycerate kinase. shares compounds with Pol kappa inh-1. TbPGK coupled GAPDH assay, Kinase-Glo luminescence. Potency, µM (top dose mostly 57.5 µM), for inactives: at the top dose activity change, negative = inhibition, most hits filed as inhibitors. 500 tested, 79% active; also: potency is read from the fitted curve at half-maximal effect; % is scaled to controls: 0 for no effect and ±100 for the full control effect; nearly all actives have a fitted effect of over 65% in size
Pol iota confirm – Confirm cherry-picked inhibitors of human polymerase iota | shares compounds with Pol kappa inh-1 | Pol iota primer extension, TAMRA/BHQ fluorescence | Potency, µM, actives largely listed as inhibitors | 1,500 tested, 77% active; also: potency is read from the fitted curve at half-maximal effect
GALK confirm – confirmation of human galactokinase (GALK) inhibitors | AID 2015 | shares compounds with Pol eta inh-1 | Potency, µM (titrated, usually from 115 µM), inactives show at the highest dose activity, negative = inhibition, hits mostly inhibitors | purified GALK, Kinase-Glo ATP depletion luminescence | 150 tested, 70% active
GALK redox cs – generates H2O2 by redox cycling, flagging GALK artifacts; Potency, µM (doses to about 115 µM), for inactives: at the top dose activity change, negative = H2O2 signal, actives largely listed as inhibitors; 150 tested, 40% active; Phenol red-HRP H2O2 redox cycling, absorbance 600 nm; shares compounds with Pol eta inh-1; AID 2035
HEK293 tox – reduces HEK-293 cell viability in GALK counter-screen | shares compounds with Pol eta inh-1 | HEK-293 viability, ATP luminescence (CellTiter-Glo), 24/48 h | Potency, µM (highest dose often 46.1 µM), inactives show top-dose activity change, negative = cytotoxicity, usual class: inhibitors | 170 tested, 10% active; also: potency is read from the fitted curve at half-maximal effect; % is scaled to controls: 0 for no effect and ±100 for the full control effect
Pol kappa inh-2 – confirmation of human DNA polymerase kappa inhibitors | 920 tested, 76% active | purified Pol-kappa, fluorescent strand-displacement substrate | shares compounds with Pol eta inh-1 | Potency, µM, usual class: inhibitors; also: potency is read from the fitted curve at half-maximal effect
Pol eta inh-2 – confirmation of human DNA polymerase eta inhibitors | shares compounds with Pol eta inh-1 | Pol eta primer extension, TAMRA/BHQ fluorescence, 10 min | Potency, µM, actives largely listed as inhibitors | 2,600 tested, 64% active; also: potency is read from the fitted curve at half-maximal effect
An asterisk follows results filed as active; ? = inconclusive; . = no result shown; [ ] = remark or other dose. Compounds with a hit are over-represented: about 2.4% of the library has one in this group of screens. Calls follow the shape of the dose curve; as a rule, active = well fitted curve in the direction sought with a large enough effect; inconclusive = small, poorly fitted or top-dose-only effect, or another doubt; inactive = no such curve, though single readings can be large; an effect the other way counts as inactive or inconclusive.

SMILES | Pol beta inh | WRN inhibitor | Pol eta inh-1 | POLI inh | FEN1 inhibitor | Pol kappa inh-1 | Pol iota confirm | Pol eta inh-2 | others
O=C(N=Nc1c(O)[nH]c2ccc([N+](=O)[O-])cc12)c1ccccc1Cl | -30% | -7%[11.6 µM] | 40µM* | 38% | ? | 6% | 67* | ?
CN(C)c1ncc2nc(-c3ccc(Cl)cc3)c(=O)n(Cc3cccs3)c2n1 | . | . | . | . | . | 4%[60.1 µM] | . | .
CCS(=O)(=O)C1=NN2C(=N)/C(=C\c3ccc(SCc4ccco4)o3)C(=O)N=C2S1 | 11µM* | 56µM* | 4.5µM* | ? | 45µM* | 28µM* | 38* | 17*
CN(C)c1ccc(-c2cc[nH]c(=O)c2N)cc1 | . | . | . | . | . | . | ? | .
N#CCC(=O)Nc1ccc(C(=O)OCC(=O)N2CCN(C(=O)c3ccco3)CC2)cc1 | . | ? | ? | 45µM* | -21% | 45µM* | ? | ?
COCCNC(=O)CSc1nc(-c2ccc(C)cc2)nc2c1c(=O)n(C)c(=O)n2C | 26% | . | . | 0% | -10% | -1%[60.1 µM] | . | .
Cc1ccc(C(=O)N/C(=C\c2ccc(Cl)cc2)C(=O)NCCN2CCOCC2)cc1 | 0% | 0% | -7% | 87% | 4% | 1% | . | . | GALK confirm=-6%;GALK redox cs=-2%;HEK293 tox=-2%
Cc1ccc(SC[C@H](C)CN2CC[C@H](O)CCC2=O)cc1 | . | . | . | -7% | 23% | -5% | . | .
CCCCCCCCCCCCCCCCCCNc1ccn(C2OC(COP(=O)(O)OCC3OC(n4cc(F)c(=O)[nH]c4=O)CC3O)C(O)C2O)c(=O)n1 (stereo unspecified) | . | 40µM* | 14µM* | 18µM* | ? | 45µM* | 42* | 43* | Pol kappa inh-2=27*
O=C(COC(=O)c1cccs1)NCc1ccco1 | 20µM* | ? | 14µM* | 20µM* | -5% | ? | 75* | 85*
COc1ccc(N2Cc3cccc(C(=O)Nc4cccc(F)c4)c3C2=O)cc1 | 14µM* | . | . | 79µM* | 4% | ? | 38* | 76* | Pol kappa inh-2=12*
O=C(O)c1cccc(N2C(=O)/C(=C/c3ccc(SCc4ccc(Cl)cc4)o3)SC2=S)c1 | 3.2µM* | 18µM* | 7.9µM* | ? | ? | 79µM* | 34* | 19* | PGK validate=33µM*;Pol kappa inh-2=3.4*
O=C1/C(=C/c2ccco2)Cc2ccccc21 | ? | -17% | -4% | ? | -16% | ? | . | .
Oc1ccc(C[C@H]2CNCCN2CCc2cccc3ccccc23)cc1 | . | 4% | -10% | ? | -19% | -14% | . | . | PGK validate=?
COc1ccc(CNS(=O)(=O)c2ccc3c(c2)NC(=O)C(C)C(=O)N3)cc1 (stereo unspecified) | 1% | . | -9% | 6% | -3% | -9% | . | .
COc1cc(/C=C2\SC(=O)N(c3cccc(Cl)c3)C2=O)cc([N+](=O)[O-])c1O | 6.3µM* | 50µM* | ? | 6.3µM* | 89µM* | ? | 38* | ? | PGK validate=4.6µM*;Pol kappa inh-2=4.2*
CCCCCC=CCC=CCCCCCCCC(=O)OCC | . | . | . | . | . | 0%[19.4 µM] | . | .
NC(=O)CC[C@@H]1NC(=O)[C@H](CO)NC(=O)c2cc([N+](=O)[O-])cc(I)c2OCC[C@@H](C(N)=O)NC1=O | -1% | -4% | -7% | 17% | -4% | -17% | . | .
Cc1cccc(OCC(=O)Nc2nonc2-c2ccc(Br)cc2)c1C | ? | . | . | 4% | 2% | -3% | . | .
O=C(COc1ccc(/C=N/NC(=O)c2ccccc2O)cc1)Nc1ccccc1 | 18µM* | -36% | ? | ? | 6% | ? | . | . | PGK validate=15µM*;Pol kappa inh-2=47*
O=c1nc2s/c(=C\c3ccco3)c(=O)n2nc1Cc1ccc(F)cc1 | 2.8µM* | 50µM* | 7.1µM* | 10µM* | ? | 20µM* | 38* | 30*
CN(C)S(=O)(=O)c1cc(NC(=O)COC(=O)/C=C/c2ccco2)ccc1Cl | ? | ? | 25µM* | ? | ? | 32µM* | . | 67* | PGK validate=-26%
CCc1ccc(S(=O)(=O)/N=C2\C=C(Nc3ccc(C(=O)O)cc3)C(=O)c3ccccc32)cc1 | -30% | -18%[11.6 µM] | 28µM* | 11µM* | -31% | -8% | 19* | 21* | GALK confirm=?;GALK redox cs=12µM*;HEK293 tox=11µM*;Pol kappa inh-2=?
C/C(=N\NC(=O)c1cc(-c2cccc([N+](=O)[O-])c2)n[nH]1)c1ccccc1O | 11µM* | ? | 8.9µM* | -11% | ? | -32% | 47* | . | Pol kappa inh-2=84*
CSc1ccc(/C=C2\C=C(C(O)c3ccc(SC)cc3)c3ccccc32)cc1 (stereo unspecified) | . | . | . | 3% | -28% | -7% | . | .
Cc1cc(/C=C2\SC(=S)NC2=O)c(C)[nH]1 | 22µM* | -9%[11.6 µM] | 20µM* | 20µM* | -24% | 79µM* | ? | 76*
CCN(CC)c1ccc(-c2nc(-c3ccco3)no2)cc1[N+](=O)[O-] | ? | . | -11% | -27% | -17% | -19% | . | .

Source: PubChem BioAssay
